According to ChEMBL document CHEMBL1961873, “Compounds: GSK PKIS; Assays: Nanosyn kinase panel” (2012):

Columns and labels:
[1] = biological target: Dual specificity protein kinase CLK3 (Homo sapiens) (UniProt P49761); details: at 1 µM;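 further: each value is the mean inhibition of CLK3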
[2] = biological target: Dual specificity tyrosine-phosphorylation-regulated kinase 1A (Homo sapiens) (UniProt Q13627); details: at 0.1 µM
[3] = biological target: Dual specificity tyrosine-phosphorylation-regulated kinase 1A (Homo sapiens) (UniProt Q13627); details: at 1 µM
[4] = biological target: Dual specificity tyrosine-phosphorylation-regulated kinase 1B (Homo sapiens) (UniProt Q9Y463); details: at 0.1 µM
Chain of Dual specificity tyrosine-phosphorylation-regulated kinase 1B (Homo sapiens) (Q9Y463 whole entry, looked up): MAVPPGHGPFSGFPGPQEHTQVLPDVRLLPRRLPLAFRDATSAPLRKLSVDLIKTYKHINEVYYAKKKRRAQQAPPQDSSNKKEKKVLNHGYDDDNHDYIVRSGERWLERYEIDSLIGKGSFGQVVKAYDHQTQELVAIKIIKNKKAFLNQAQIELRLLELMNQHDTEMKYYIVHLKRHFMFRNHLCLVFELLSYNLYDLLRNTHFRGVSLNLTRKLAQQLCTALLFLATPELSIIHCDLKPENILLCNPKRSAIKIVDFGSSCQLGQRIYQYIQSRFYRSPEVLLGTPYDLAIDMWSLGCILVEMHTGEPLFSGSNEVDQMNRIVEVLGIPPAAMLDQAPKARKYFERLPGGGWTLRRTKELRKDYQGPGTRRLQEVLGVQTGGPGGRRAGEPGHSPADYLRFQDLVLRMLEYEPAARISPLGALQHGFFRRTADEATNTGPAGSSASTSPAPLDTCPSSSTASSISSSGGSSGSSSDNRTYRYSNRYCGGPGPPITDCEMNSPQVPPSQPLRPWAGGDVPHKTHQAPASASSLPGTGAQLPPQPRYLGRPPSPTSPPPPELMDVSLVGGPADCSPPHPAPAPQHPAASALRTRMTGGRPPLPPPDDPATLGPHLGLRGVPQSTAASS

[5] = biological target: Dual specificity tyrosine-phosphorylation-regulated kinase 1B (Homo sapiens) (UniProt Q9Y463); details: at 1 µM
[6] = biological target: T1, Dual specificity tyrosine-phosphorylation-regulated kinase 2 (Homo sapiens) (UniProt Q92630); details: at 0.1 µM
T1 sequence (whole entry): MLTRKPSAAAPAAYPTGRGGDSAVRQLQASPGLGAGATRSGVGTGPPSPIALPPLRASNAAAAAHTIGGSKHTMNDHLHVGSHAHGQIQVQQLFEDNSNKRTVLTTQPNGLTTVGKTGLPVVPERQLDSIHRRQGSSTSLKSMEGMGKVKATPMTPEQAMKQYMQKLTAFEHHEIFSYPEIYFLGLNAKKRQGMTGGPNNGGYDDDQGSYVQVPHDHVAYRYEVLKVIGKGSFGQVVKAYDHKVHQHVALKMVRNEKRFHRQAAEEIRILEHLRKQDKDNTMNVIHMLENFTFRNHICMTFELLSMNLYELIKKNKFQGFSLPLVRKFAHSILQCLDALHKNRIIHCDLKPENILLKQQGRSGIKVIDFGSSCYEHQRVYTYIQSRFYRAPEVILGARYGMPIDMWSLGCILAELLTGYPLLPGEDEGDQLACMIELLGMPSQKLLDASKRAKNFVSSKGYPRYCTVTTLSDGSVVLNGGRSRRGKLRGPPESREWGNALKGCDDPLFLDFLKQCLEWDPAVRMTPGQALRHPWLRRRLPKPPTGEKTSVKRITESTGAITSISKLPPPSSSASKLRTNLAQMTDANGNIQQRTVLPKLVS

[7] = biological target: T1, Dual specificity tyrosine-phosphorylation-regulated kinase 2 (Homo sapiens); details: at 1 µM
[8] = biological target: Glycogen synthase kinase-3 alpha (Homo sapiens) (UniProt P49840); details: at 0.1 µM
Chain of Glycogen synthase kinase-3 alpha (Homo sapiens) (P49840 2-483 limits assumed): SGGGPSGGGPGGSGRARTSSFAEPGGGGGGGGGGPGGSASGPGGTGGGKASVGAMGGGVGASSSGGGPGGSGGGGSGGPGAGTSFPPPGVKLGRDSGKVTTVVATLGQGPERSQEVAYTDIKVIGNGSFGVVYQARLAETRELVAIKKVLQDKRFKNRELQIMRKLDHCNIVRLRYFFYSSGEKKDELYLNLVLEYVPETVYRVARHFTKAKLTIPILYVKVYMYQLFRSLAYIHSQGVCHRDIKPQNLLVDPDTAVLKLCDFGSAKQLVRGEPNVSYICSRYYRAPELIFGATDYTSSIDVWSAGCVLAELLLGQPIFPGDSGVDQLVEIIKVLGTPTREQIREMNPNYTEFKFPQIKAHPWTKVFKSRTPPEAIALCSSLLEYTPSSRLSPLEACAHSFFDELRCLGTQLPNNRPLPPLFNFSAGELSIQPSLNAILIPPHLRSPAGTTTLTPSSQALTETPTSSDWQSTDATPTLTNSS

[9] = biological target: Glycogen synthase kinase-3 alpha (Homo sapiens) (UniProt P49840); details: at 1 µM
[10] = biological target: Glycogen synthase kinase-3 beta (Homo sapiens) (UniProt P49841); details: at 0.1 µM
Chain of Glycogen synthase kinase-3 beta (Homo sapiens) (P49841 whole entry, looked up): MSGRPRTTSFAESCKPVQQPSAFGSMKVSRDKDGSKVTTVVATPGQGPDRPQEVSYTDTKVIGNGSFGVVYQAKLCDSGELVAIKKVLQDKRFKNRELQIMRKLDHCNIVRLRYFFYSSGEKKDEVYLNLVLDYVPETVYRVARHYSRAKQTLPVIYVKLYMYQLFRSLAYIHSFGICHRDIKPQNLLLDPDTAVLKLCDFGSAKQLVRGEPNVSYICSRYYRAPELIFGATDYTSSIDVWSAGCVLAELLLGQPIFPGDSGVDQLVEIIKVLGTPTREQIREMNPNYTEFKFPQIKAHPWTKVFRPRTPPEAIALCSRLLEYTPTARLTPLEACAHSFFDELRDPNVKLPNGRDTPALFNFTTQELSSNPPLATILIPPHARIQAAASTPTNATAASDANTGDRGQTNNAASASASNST

[11] = biological target: Glycogen synthase kinase-3 beta (Homo sapiens) (UniProt P49841); details: at 1 µM
[12] = biological target: Homeodomain-interacting protein kinase 1 (Homo sapiens) (UniProt Q86Z02); details: at 0.1 µM
Chain of Homeodomain-interacting protein kinase 1 (Homo sapiens) (Q86Z02 whole entry, looked up): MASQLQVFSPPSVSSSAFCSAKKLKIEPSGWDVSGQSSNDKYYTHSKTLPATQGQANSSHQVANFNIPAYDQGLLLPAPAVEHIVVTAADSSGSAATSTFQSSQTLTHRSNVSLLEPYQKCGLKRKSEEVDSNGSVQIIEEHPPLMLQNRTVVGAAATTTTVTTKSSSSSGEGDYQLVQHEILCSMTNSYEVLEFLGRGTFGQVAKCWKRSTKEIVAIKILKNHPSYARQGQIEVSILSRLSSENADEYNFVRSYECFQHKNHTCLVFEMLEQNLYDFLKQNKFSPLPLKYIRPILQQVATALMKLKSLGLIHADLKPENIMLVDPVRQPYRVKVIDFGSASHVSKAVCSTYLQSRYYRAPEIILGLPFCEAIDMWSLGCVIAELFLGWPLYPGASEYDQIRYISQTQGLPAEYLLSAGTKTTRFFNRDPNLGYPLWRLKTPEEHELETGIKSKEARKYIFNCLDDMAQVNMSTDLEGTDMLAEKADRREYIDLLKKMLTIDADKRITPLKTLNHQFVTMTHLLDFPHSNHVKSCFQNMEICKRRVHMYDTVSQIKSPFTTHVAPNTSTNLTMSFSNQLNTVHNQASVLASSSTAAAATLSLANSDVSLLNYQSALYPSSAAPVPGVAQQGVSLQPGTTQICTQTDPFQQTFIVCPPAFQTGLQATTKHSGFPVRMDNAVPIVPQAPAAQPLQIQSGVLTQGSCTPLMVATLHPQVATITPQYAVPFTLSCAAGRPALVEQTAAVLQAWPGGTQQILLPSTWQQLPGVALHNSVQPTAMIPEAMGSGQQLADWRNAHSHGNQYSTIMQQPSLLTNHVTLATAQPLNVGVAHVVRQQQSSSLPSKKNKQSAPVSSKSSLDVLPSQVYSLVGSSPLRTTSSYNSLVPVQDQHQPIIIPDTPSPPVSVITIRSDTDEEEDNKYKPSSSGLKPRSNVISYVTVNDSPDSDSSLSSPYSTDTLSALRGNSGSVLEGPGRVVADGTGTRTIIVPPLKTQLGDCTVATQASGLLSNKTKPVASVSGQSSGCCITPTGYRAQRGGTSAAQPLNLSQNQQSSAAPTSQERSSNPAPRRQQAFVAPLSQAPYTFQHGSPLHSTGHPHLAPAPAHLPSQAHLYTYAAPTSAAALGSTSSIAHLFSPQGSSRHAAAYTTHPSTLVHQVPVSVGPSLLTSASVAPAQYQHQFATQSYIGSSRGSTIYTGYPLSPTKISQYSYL

[13] = biological target: Homeodomain-interacting protein kinase 1 (Homo sapiens) (UniProt Q86Z02); details: at 1 µM
[14] = biological target: T2, Homeodomain-interacting protein kinase 4 (Homo sapiens) (UniProt Q8NE63); details: at 0.1 µM
T2 sequence (whole entry): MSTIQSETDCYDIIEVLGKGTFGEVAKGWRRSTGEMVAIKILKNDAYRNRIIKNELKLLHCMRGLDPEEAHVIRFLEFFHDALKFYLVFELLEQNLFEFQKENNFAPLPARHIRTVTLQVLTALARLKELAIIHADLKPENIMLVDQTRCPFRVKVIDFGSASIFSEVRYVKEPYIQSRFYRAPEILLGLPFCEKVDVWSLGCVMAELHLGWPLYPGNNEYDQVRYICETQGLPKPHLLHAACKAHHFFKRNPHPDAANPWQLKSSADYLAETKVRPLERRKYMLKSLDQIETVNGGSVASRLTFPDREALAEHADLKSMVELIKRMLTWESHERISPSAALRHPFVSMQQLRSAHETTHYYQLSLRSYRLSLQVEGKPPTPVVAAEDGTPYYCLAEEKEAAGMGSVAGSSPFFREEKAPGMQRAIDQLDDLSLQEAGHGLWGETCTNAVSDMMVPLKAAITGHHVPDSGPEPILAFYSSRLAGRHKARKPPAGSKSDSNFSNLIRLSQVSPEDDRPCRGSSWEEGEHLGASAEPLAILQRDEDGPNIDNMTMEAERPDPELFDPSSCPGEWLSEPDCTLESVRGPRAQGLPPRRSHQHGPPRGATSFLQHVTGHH

[15] = biological target: T2, Homeodomain-interacting protein kinase 4 (Homo sapiens); details: at 1 µM
[16] = biological target: Mitogen-activated protein kinase 9 (Homo sapiens) (UniProt P45984); details: at 0.1 µM
Chain of Mitogen-activated protein kinase 9 (Homo sapiens) (P45984 whole entry, looked up): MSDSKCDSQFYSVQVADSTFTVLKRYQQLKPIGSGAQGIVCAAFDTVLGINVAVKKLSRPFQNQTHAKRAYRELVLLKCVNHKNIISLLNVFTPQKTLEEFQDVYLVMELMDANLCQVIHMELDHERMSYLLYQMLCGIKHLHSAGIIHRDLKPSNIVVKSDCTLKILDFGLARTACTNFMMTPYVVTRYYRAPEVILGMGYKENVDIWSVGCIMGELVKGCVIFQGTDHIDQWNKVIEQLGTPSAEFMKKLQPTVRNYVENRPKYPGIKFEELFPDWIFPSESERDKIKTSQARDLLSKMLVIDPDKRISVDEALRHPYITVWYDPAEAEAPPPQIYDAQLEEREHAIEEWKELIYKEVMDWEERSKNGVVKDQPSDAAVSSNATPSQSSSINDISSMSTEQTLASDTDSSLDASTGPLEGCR

[17] = biological target: Mitogen-activated protein kinase 9 (Homo sapiens) (UniProt P45984); details: at 1 µM
[18] = biological target: Mitogen-activated protein kinase 1 (Homo sapiens) (UniProt P28482); details: at 0.1 µM
Chain of Mitogen-activated protein kinase 1 (Homo sapiens) (P28482 whole entry): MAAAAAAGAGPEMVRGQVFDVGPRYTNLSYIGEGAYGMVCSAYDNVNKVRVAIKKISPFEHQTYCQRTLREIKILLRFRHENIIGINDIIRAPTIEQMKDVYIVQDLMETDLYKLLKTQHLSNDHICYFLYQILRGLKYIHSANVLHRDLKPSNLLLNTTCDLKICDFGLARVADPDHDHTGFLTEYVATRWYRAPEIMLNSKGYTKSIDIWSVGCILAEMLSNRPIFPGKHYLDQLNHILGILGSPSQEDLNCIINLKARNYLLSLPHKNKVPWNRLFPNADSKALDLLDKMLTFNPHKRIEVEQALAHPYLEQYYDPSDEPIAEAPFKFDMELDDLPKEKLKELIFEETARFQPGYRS

[19] = biological target: Mitogen-activated protein kinase 1 (Homo sapiens) (UniProt P28482); details: at 1 µM
[20] = biological target: Mitogen-activated protein kinase 3 (Homo sapiens) (UniProt P27361); details: at 0.1 µM;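 further: each value is a mean inhibition figure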
Chain of Mitogen-activated protein kinase 3 (Homo sapiens) (P27361 whole entry): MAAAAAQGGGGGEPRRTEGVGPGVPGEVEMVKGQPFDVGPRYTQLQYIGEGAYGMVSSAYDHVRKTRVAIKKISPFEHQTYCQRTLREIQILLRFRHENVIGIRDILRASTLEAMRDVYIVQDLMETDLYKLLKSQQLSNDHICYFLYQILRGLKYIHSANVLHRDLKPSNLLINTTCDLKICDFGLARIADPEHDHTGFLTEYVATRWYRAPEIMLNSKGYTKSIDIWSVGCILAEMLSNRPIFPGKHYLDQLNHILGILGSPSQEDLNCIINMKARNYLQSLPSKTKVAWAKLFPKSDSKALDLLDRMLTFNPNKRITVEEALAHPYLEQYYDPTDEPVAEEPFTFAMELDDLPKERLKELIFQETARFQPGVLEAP

Chain of Dual specificity protein kinase CLK3 (Homo sapiens) (P49761 whole entry, looked up): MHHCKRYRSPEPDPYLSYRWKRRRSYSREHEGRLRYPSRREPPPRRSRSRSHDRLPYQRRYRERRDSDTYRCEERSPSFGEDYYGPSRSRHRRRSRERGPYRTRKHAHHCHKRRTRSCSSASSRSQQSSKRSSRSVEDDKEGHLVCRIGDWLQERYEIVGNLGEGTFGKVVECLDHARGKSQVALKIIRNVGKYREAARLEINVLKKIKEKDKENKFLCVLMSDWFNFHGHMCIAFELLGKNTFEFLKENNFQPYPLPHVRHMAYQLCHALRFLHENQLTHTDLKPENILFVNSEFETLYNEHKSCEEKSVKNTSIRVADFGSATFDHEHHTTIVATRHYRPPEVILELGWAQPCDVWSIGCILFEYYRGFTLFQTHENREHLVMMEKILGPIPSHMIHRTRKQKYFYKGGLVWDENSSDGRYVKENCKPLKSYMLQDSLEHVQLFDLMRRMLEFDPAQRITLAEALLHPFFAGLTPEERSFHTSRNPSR

| Structure (SMILES) | inhibition [1] [%] | inhibition [2] [%] | inhibition [3] [%] | inhibition [4] [%] | inhibition [5] [%] | inhibition [6] [%] | inhibition [7] [%] | inhibition [8] [%] | inhibition [9] [%] | inhibition [10] [%] | inhibition [11] [%] | inhibition [12] [%] | inhibition [13] [%] | inhibition [14] [%] | inhibition [15] [%] | inhibition [16] [%] | inhibition [17] [%] | inhibition [18] [%] | inhibition [19] [%] | inhibition [20] [%] |
| --- | --- | --- | --- | --- | --- | --- | --- | --- | --- | --- | --- | --- | --- | --- | --- | --- | --- | --- | --- | --- |
| CS(=O)(=O)CCNCc1ccc(-c2ccc3ncnc(Nc4ccc(OCc5ccccc5)c(C(F)(F)F)c4)c3c2)o1 | 0.19 | 2.36 | 4.91 | -2.07 | -0.6 | 3.17 | 0.91 | 3.36 | 3.82 | 3.13 | 3.51 | -3.76 | -0.23 | -0.74 | -1.78 | 2.51 | 0.92 | 4.58 | 5.24 | 3.56 |
| c1cc(-c2cnn3nc(N4CCOCC4)ccc23)nc(NC2CC2)n1 | 8.62 | 7.48 | 40.4 | 6.08 | 35.8 | 5.57 | 32.8 | 4.47 | 26.4 | 2.95 | 18.2 | 3.36 | 29 | 4.39 | 20.6 | 5.03 | 26.1 | 1.45 | 7.25 | 4.13 |
| CN(C)CCOc1ccc(-c2nc(-c3ccncc3)c(-c3ccc4c(c3)CC/C4=N\O)[nH]2)cc1 | 3.66 | 4.17 | 8.33 | 2.86 | 5.07 | 2.04 | 4.1 | 5.08 | 9.93 | 4.7 | 9.68 | 6 | 17.8 | 3.76 | 8.61 | -0.13 | 6.51 | 3.96 | 2.88 | 1.97 |
| CCN1CCC(CC(=O)Nc2n[nH]c3nnc(-c4cccc(F)c4F)cc23)CC1 | 2.16 | 10.4 | 53.1 | 7.85 | 46.9 | 1.7 | 5.64 | 88.8 | 93.9 | 85 | 94.4 | -3.8 | 8.59 | 0.11 | 3 | 2.02 | -0.48 | 4.04 | 2.72 | 3.44 |
| COc1ccc(-c2oc3ncnc(N)c3c2-c2ccc(NC(=O)Nc3cc(C(F)(F)F)ccc3F)cc2)cc1 | 4.8 | 0.67 | 2.07 | -0.07 | 2.26 | 1.92 | 5.52 | 3.93 | 17.3 | 3.17 | 15.2 | 13.5 | 62 | 68.7 | 88.8 | 7.38 | 19.9 | 7.13 | 6.23 | 3.48 |
| CCCN(CCS(C)(=O)=O)Cc1ccc(-c2ccc3ncnc(Nc4ccc(OCc5cccc(F)c5)c(Cl)c4)c3c2)o1 | 3.58 | 4.83 | 10.8 | 4.87 | 10.4 | 1.93 | 2.03 | 7.55 | 9.2 | 6.85 | 10.2 | 6.46 | 11.6 | 3.01 | 9.25 | 2.74 | 4.94 | 1.68 | 3.24 | 1.75 |
| COC(=O)Nc1nc2ccc(Oc3ccc(NC(=O)Nc4cccc(Cl)c4)cc3)cc2[nH]1 | -1.09 | -1.75 | -2.75 | -1.02 | -0.33 | 1.12 | -2.41 | 3.91 | 3.54 | 2.92 | 4.55 | -1.97 | -0.94 | 2.35 | 14.8 | 1.98 | 5.76 | 1.02 | 1.55 | -0.95 |
| Cc1cccc2c1NC(=O)/C2=N\Nc1ccc(S(N)(=O)=O)cc1 | 3.84 | 1.06 | 5.61 | 0.89 | 1.16 | 2.62 | 3.24 | 3.97 | 8.42 | 3.71 | 7.38 | 1.24 | 4.95 | 2.16 | 1.3 | 1.94 | 4.49 | 2.25 | 0.43 | 2.41 |
| NS(=O)(=O)c1ccc(N/N=C2\C(=O)Nc3ccc4ncccc4c32)cc1 | 15 | 18.6 | 61.6 | 13 | 54.8 | 6.76 | 35.7 | 55.3 | 80.9 | 53.5 | 80.2 | 19.7 | 64.7 | 6.71 | 40 | 6.07 | 33.7 | 14.9 | 55.5 | 6.45 |
| CCNC(=O)O[C@H]1CN[C@H](C#Cc2cc3ncnc(Nc4ccc(OCc5cccc(F)c5)c(Cl)c4)c3s2)C1 | 2.52 | 1.66 | 3.98 | 0.74 | 1.59 | 3.13 | 5.14 | 3.4 | 9.61 | 2.01 | 8.04 | 2.47 | 5.41 | 2.15 | 0.62 | 1.6 | 4.37 | 1.5 | 2.66 | 0.46 |
| Nc1nc(-c2cccc(Cl)c2)c(-c2ccc3ncccc3n2)s1 | 3.8 | 6.62 | 31.8 | -0.12 | 12.7 | 3.16 | 5.31 | 3.74 | 11.2 | 2.21 | 7.52 | 2.34 | 6.93 | 2.76 | 13.9 | 5.19 | 13.9 | 6.28 | 6.55 | 5.26 |
| Fc1ccc(-c2cc(-c3c[nH]nc3-c3ccccn3)ccn2)cc1 | 0.54 | 2.96 | 5.69 | -1.65 | -0.27 | 3.36 | 4.06 | 2.14 | 2.16 | 1.39 | 2.88 | 1.57 | 0.95 | 1.68 | 4.16 | 3.65 | 11.3 | 6.73 | 5.51 | 6.42 |
| CNC(=O)c1cc(-c2ccc(F)cc2)cc(-c2ccc(S(=O)(=O)N3CCCC3)cc2)c1N | 1.45 | 2.86 | 3.9 | -1.54 | -0.38 | 2.23 | 2.03 | 3.5 | 5.1 | 2.65 | 4.74 | -2.69 | -0.12 | -0.78 | 0.3 | 1.82 | 2.81 | 4.15 | 4.03 | 2.42 |
